Most compounds without a hit are left out; they make up all but 1.6% or so of the library.
KCNQ2 block – blocks the rat KCNQ2 potassium channel; O88943; CHO-K1 KCNQ2, FluxOR thallium flux, 20 min; active compounds read low; B-score at 10 µM; 1.1% of 310,000 active; AID 2156;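 active = fluorescence ratio B-score at most minus 3 library SDs, with starting brightness B-score within 2 library SDs, cut at about -5.5 in these data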
Target sequence (O88943 whole entry, looked up): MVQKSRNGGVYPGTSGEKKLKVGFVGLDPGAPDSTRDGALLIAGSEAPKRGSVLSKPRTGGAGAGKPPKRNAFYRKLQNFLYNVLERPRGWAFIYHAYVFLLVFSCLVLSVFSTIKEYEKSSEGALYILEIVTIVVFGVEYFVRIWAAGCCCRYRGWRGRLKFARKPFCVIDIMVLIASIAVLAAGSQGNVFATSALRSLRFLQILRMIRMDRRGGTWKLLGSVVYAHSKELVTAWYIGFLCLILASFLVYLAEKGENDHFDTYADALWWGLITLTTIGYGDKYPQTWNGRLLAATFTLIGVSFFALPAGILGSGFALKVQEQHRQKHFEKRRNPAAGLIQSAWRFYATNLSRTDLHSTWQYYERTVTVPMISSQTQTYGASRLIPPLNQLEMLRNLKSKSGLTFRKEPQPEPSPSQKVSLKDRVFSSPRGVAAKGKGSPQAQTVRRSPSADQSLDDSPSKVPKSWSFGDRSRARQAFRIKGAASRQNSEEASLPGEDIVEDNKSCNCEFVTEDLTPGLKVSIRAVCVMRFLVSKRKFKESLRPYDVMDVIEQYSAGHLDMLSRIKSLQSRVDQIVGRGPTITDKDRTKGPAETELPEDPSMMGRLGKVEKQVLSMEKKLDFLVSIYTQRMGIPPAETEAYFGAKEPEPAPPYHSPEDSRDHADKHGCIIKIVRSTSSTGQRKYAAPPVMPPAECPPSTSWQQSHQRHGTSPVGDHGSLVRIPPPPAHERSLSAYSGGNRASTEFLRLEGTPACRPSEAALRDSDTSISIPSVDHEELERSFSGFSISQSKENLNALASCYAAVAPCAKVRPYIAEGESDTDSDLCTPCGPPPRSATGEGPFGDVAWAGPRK
KCNQ2 pot – KCNQ2 (rat) channel potentiation; CHO-K1 KCNQ2, FluxOR thallium flux fluorescence; active compounds read high; 0.54% of 310,000 active; B-score at 10 µM; O88943;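 active = fluorescence ratio B-score at least 3 SD of library B-scores, with initial fluorescence B-score within 3 of them, cut at about 5.3 in these data; same plate scores as AID 2156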;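 also: B-score of peak minus minimum over baseline fluorescence ratio after K+ and Tl+ stimulus; positive B-score means potentiation of KCNQ2 with more thallium influx and brighter signal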
Numbers without * were called inactive; i = inactive; . = no result shown.

SMILES	KCNQ2 block	KCNQ2 pot
COc1cc(OC)c(-c2noc(C(=O)OC(C)(C)C)c2C(=O)OC(C)(C)C)c(OC)c1	i	.
COc1ccc(C(=O)Nc2ccc(-c3nnn(CC(=O)NCc4ccco4)n3)cc2)cc1	i	0.02
O=C(NCc1ccc(Cl)cc1)C1CCCN(c2cnccn2)C1 (configuration not stated)	i	0.38
O=C(CCC1CCCC1)Nc1ccccc1-c1ccccc1	i	23*
Cc1nc2ccccc2c(=O)n1/N=C/c1ccco1	i	.
O=C(Nc1cccc(S(=O)(=O)N2CCCCC2)c1)Nc1ccc(Cl)cc1Cl	i	.
COc1ccc(N=C2S/C(=C\c3ccc(Cl)c([N+](=O)[O-])c3)C(=O)N2CCN(C)C)cc1	-5.6*	-5.6
CCCC1(C(=O)OC)NC(c2ccc(OC)cc2OC)C2C(=O)N(c3cccc(C(C)=O)c3)C(=O)C21 (configuration not stated)	-5.9*	-5.9
CCn1cnc2cc(NCc3nc4ccccc4n3C)ccc21	i	.
OC(CNCc1ccccc1)(c1ccccc1)c1ccccc1	i	.
Cc1c(C(=O)N2CCOCC2)c(S(=O)(=O)Nc2cccc(C#N)c2)c(C)n1C	i	.
CCOc1ccc(CNC(=O)c2ccc3c(c2)N(CC)CCS3)cc1	i	.
Clc1ccc(OCCOCCN2CCc3ccccc3C2)c(Cl)c1	i	.
CCN(CC(=O)Nc1ccccc1C(F)(F)F)C(=O)c1cc(-c2cccs2)nn1-c1ccccc1	i	.
COc1ccc2c(C)c(C(=O)N3CCN(Cc4ccccc4)CC3)oc2c1	-6.2*	-6.2
COc1ccc(OC)c(NC(=O)Nc2ccc3c(c2)OCO3)c1	i	0.23
O=S1(=O)C=C(Oc2ccc3ccccc3c2)c2ccccc21	-6.1*	-6.1
O=C1COC(c2ccccc2)=CN1Cc1ccccc1	i	.
COCCCn1c(SCC(=O)NC(C)(C)C)nnc1-c1cccs1	i	0.45
S=C(NCc1ccco1)N1CCN(c2ccccc2Cl)CC1	-5.8*	-5.8
COc1ccc(N(C)C(=O)CCC(=O)Nc2ccc3nc(N4CCOCC4)cc(C)c3c2)c(OC)c1	-7.8*	-7.8
CCN(CCn1cccn1)Cc1c(C(=O)N2C[C@@H](C)O[C@@H](C)C2)nc2ccc(Cl)cn12	i	.
Cn1ccnc1Sc1ccccc1[N+](=O)[O-]	i	.
Cn1c(SCC(=O)OCc2ccccc2)nnc1-c1ccco1	i	.
CC(C)NCC(O)COc1cccc2ccccc12 (configuration not stated)	i	.
SMILES	KCNQ2 block	KCNQ2 pot
Cc1cc(C)c2nc(N(CCCN(C)C)C(=O)C3=COCCO3)sc2c1	i	.
CC(NC(=O)c1c(O)c2ccccc2n(C)c1=O)c1ccccc1 (configuration not stated)	-5.8*	-5.8
C[C@H]1[C@H](C)CC[C@]2(C)CC[C@]3(C)C(=CC[C@@H]4[C@@]5(C)CC[C@@H](O)[C@](C)(C(=O)O)[C@@H]5CC[C@]43C)[C@H]12	-9.2*	-9.2
COC(=O)C1=C(C)N(CCc2ccccc2)C(=O)/C1=C\c1ccco1	-5.9*	-5.9
Cc1nn(C)cc1CN1CCCC(C(=O)c2ccc(-c3ccccc3)cc2)C1 (configuration not stated)	i	2
CCOC(=O)C1=NN(c2ccccc2)C2=NC(C)=C(C(=O)OC)C(c3cccs3)N12 (configuration not stated)	i	.
COc1cc(OC)cc(C(=O)Nc2nc(CC(=O)NC(C)c3ccccc3)cs2)c1 (configuration not stated)	-6.3*	-6.3
O=C(CCSCCC(=O)NCc1cccs1)NCc1cccs1	i	0.86
COc1ccc(/C=N/NC(=O)c2ccccc2OCc2ccccc2)c(OC)c1	-6.8*	-6.8
S=c1nccc(-c2ccc(Cl)cc2)[nH]1	i	.
COc1cc(NC(=O)c2ccno2)cc(C(=O)Nc2cccc(C(F)(F)F)c2)c1	i	.
Cc1ccc(S(=O)(=O)N(C)C)cc1NC(=O)C1CCCN(C(=O)c2ccc(Cl)cc2)C1 (configuration not stated)	i	0.47
COCCn1c(-c2ccc3ccccc3c2)nc2c1c(=O)[nH]c(=O)n2CC(C)C	i	.
CCOC(=O)C1CCCN(C(=O)Cn2nc(C)n3c(cc4c(OC)cccc43)c2=O)C1 (configuration not stated)	i	0.99
CCN(Cc1cc(OC)c(OC)c(OC)c1)C(=S)Nc1cccc(SC)c1	i	3.2
Cc1ccc(CSCCNC(=O)CSCc2ccc([N+](=O)[O-])cc2)cc1	i	.
O=C(NNC(=O)C1CCC1)c1ccccc1F	i	.
c1ccc(-c2nc3c4ccccc4ccn3c2CN2CCCCC2)cc1	-5.6*	-5.6
C=CCSC1=N/C(=C\c2cc(OCC)c(OC(C)=O)c([N+](=O)[O-])c2)C(=O)S1	i	7.1*
COC(=O)C(Cc1ccc(OC(=O)c2ccccc2C)cc1)N1Cc2ccccc2C1=O (configuration not stated)	-5.9*	-5.9
O=C(O)Cc1coc2cc3c(cc12)CCC3	i	.
Cc1ccc2c(c1)c1c3n2CCN(C(=O)CN2CCN(C)CC2)C3CCC1 (configuration not stated)	i	.
N#Cc1nc(COc2ccccc2)oc1N1CCN(c2cccc(Cl)c2)CC1	-5.9*	-5.9
Cc1ccc(C)c(N2CCN(C(=O)COc3cc(=O)n(C)c4ccccc34)CC2)c1	i	.
COc1cc(CN2CCNC(=O)C2CC(=O)N(C)CCN2CCOCC2)cc(OC)c1 (configuration not stated)	i	.
SMILES	KCNQ2 block	KCNQ2 pot
O=C1c2ccccc2NC(c2ccccc2)N1Cc1ccco1 (configuration not stated)	i	.
O=C(c1ccc(COc2ccc(Cl)cc2Cl)o1)N1CCCC1	i	.
COc1cccc(-c2nc(-c3ccccc3)c(-c3ccccc3)[nH]2)c1OCC(=O)O	i	.
CCOC(=O)C1(Cc2ccccc2)CCCN(Cc2ccc(OCCO)cc2)C1 (configuration not stated)	i	0.09
Cc1ccc(N2C(=O)N(CC(=O)NC(c3ccccc3)c3ccccc3)C(=O)C2C)cc1 (configuration not stated)	-6*	-6
O=C(NCC1CCCO1)c1ccc(COc2ccccc2Br)cc1 (configuration not stated)	i	5.3*
CCN(CC)S(=O)(=O)c1ccc(OC)c(NC(=O)OCc2ccccc2)c1	i	1.4
O=C(C[n+]1cc(Br)cc2ccccc21)c1ccc(Br)cc1	-6.1*	-6.1
O=c1c2cnn(-c3ccccc3)c2nc(-c2cccs2)n1-c1ccc(Cl)cc1	i	.
O=C(COC(=O)C1CCC1)NCCc1ccc(Cl)cc1Cl	i	0.36
N#C/C(=C\c1ccc(OC(=O)c2ccc(Cl)s2)cc1)c1nc2ccccc2[nH]1	i	0.17
COc1ccc(CC2(C)OC(c3ccc([N+](=O)[O-])cc3)=NN2C(C)=O)cc1 (configuration not stated)	-6.2*	-6.2

Screening data (PubChem)
